The full list was thinned out, with hits kept by preference.
MITF inh: MITF inhibition; TRPM1 promoter luciferase, luminescence, 24 h; inhibition, % (no concentration beside the values); 37,000 tested, 0.28% active; AID 2240; in the data active means inhibition above about 85%; inconclusive means no clear call, values can overlap the other calls; inactive means below about 68%;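 further: human melanocyte line stably carrying TRPM1 promoter luciferase reporter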
Shh pathway inh: blocks Sonic Hedgehog signaling | Shh-LIGHT2 Gli-luciferase reporter, 30 h | inhibition, % (test concentration not listed) | 22,000 tested, 2.1% active | AID 2313;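 active means mean inhibition across valid replicates above about 65%, limit read from the data; inconclusive means mean under the limit, yet half or more replicates past it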;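 further: pathway switched on by Shh-conditioned medium diluted 1 in 25 in low serum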
The depositor's hits bear a star; ? = inconclusive; . = no result given.

SMILES	MITF inh	Shh pathway inh
C[C@@H]1CN([C@H](C)CO)C(=O)c2cccc(NS(=O)(=O)c3ccc(Cl)cc3)c2O[C@@H]1CN(C)C(=O)Nc1ccc(C(F)(F)F)cc1	28	-13
C=C1C(=O)O[C@@H]2[C@H]3O[C@]3(C)CCC=C(C)CC[C@@H]12	93*	82*
CC12CC3(C)CC(C)(C1)CC(CN=Cc1ccc(O)cc1)(C2)C3	-3	24
COC(=O)C[C@H]1C(C)(C)[C@H](OC(C)=O)[C@]2(O)CC3=C4CC(=O)O[C@@H](c5ccoc5)[C@]4(C)CCC3[C@@]1(C)C2=O (stereo partly drawn)	-9	14
C[C@@H]1CCCCO[C@@H](CN(C)S(=O)(=O)c2cccs2)[C@@H](C)CN([C@H](C)CO)C(=O)c2cc(NS(C)(=O)=O)ccc2O1	-2	67*
C[C@@H]1C[C@H]2[C@@H]3CCC4=CC(=O)C=C[C@]4(C)[C@@]3(F)[C@@H](O)C[C@]2(C)[C@@]1(O)C(=O)CO	-32	18
CCOC(=O)C1=NNCC1C(=O)OCC (stereo not drawn)	13	.
CCN1/C(=C\C(=S)Nc2ccccc2)Sc2ccccc21	-4	-115
C[C@]12CCC3c4ccc(O)cc4CCC3C1CC[C@@H]2O (stereo partly drawn)	8	74*
COc1cc(NC(=O)CN(C)S(=O)(=O)c2ccc3ccccc3c2)cc(OC)c1	11	.
Cc1ccc(OCC(=O)Nc2cccc(C(=O)O)c2)c(Br)c1	87*	.
COc1ccc(S(=O)(=O)Nc2cccc3c2O[C@@H](CN(C)C(=O)NC2CCCCC2)[C@@H](C)CN([C@H](C)CO)C3=O)cc1	32	66*
C[C@@H]1CN([C@H](C)CO)C(=O)c2cc(NC(=O)Nc3ccc4c(c3)OCO4)ccc2O[C@@H]1CN(C)Cc1ccc(Oc2ccccc2)cc1	9	92*
CC1(C)CC[C@@]2(C(=O)O[C@@H]3O[C@H](CO)[C@@H](O)[C@H](O)[C@H]3O)C(C1)C1=CCC3[C@@]4(C)CC[C@@H](O[C@@H]5O[C@H](C(=O)O)[C@@H](O[C@@H]6OC[C@@H](O)[C@H](O)[C@H]6O)[C@H](O)[C@H]5O)C(C)(C)C4CC[C@@]3(C)[C@]1(C)C[C@H]2O (stereo partly drawn)	-8	-10
C[C@H]1CN([C@@H](C)CO)C(=O)c2cccc(NC(=O)C3CC3)c2O[C@@H]1CN(C)S(=O)(=O)c1ccc(Cl)cc1	0	7
CN(CC(=O)Nc1ccccc1C#N)S(=O)(=O)c1ccc(Br)cc1	-12	.
COCc1nc2ccccc2n1CCOc1ccc(Cl)cc1Cl	6	.
C[C@]12CCC3c4ccc(O)cc4CCC3C1C[C@@H](O)[C@@H]2O (stereo partly drawn)	2	?
Cc1ccc(S(=O)(=O)Nc2ccc3c(c2)C(=O)N([C@H](C)CO)C[C@H](C)[C@@H](CN(C)Cc2ccccc2)OCCCC[C@@H](C)O3)cc1	-11	68*
CN1CCN2c3ncccc3Cc3ccccc3C2C1 (stereo not drawn)	-3	-17
CC(C)Cn1c(SCC(=O)c2ccc(Cl)cc2)nc2ccccc2c1=O	13	54
N#Cc1c(NC(=O)CSc2ncn[nH]2)sc2c1CCCCC2	104*	.
O=C(CSc1nc2ccccc2nc1N1CCCC1)NCCc1ccc(Cl)cc1	23	27
CC(C)(C)c1cc(/C=C(\C#N)C(N)=S)cc(C(C)(C)C)c1O	91*	106*
CCC(Sc1nnnn1-c1ccccc1)C(=O)Nc1sc2c(c1C#N)CCCC2 (stereo not drawn)	16	68*
SMILES	MITF inh	Shh pathway inh
C[C@@H]1O[C@@H](O[C@H]2[C@H](O)[C@@H](O[C@@H]3O[C@H](CO)[C@@H](O)[C@H](O)[C@H]3O)[C@H](O[C@H]3CC[C@@]4(C)C(=CC[C@@H]5C4CC[C@@]4(C)C5C[C@@H]5O[C@]6(CC[C@@](C)(CO)O6)[C@@H](C)[C@@H]54)C3)O[C@@H]2CO)[C@H](O)[C@H](O)[C@H]1O (stereo partly drawn)	-1	-1
C[C@@H]1CN([C@H](C)CO)C(=O)Cc2cc(NC(=O)C3CCCCC3)ccc2O[C@@H]1CN(C)CC1CCCCC1	-8	76*
Cc1cc(O)c2c(c1)C(=O)C13C(C2=O)C(=O)C2C(O)C1C1C(O)C3C(=O)C3C(=O)c4c(O)cc(C)cc4C(=O)C321 (stereo not drawn)	72	-29
COc1ccc(NC(=O)Nc2ccc3c(c2)C(=O)N([C@@H](C)CO)C[C@@H](C)[C@H](CN(C)Cc2ccc(Oc4ccccc4)cc2)O3)cc1	2	-14
CSc1nc(O)cc(=O)[nH]1	1	9
O=C(COc1ccc(Cl)cc1)CC(=O)c1ccc(Cl)cc1	-5	6
COc1ccc(C(=O)NCc2ccc(C#N)cc2)cc1OC	6	-31
C[C@@H]1CCCCO[C@@H](CN(C)Cc2ccc3c(c2)OCO3)[C@@H](C)CN([C@H](C)CO)C(=O)c2cc(NC(=O)Nc3ccc4c(c3)OCO4)ccc2O1	9	68*
C[C@H](CO)N1C[C@H](C)[C@H](CN(C)S(=O)(=O)c2ccc(Cl)cc2)Oc2c(NS(=O)(=O)c3ccc(F)cc3)cccc2C1=O	7	70*
C[C@@H]1O[C@@H](O[C@H]2[C@H](O)[C@@H](O)[C@H](O[C@H]3[C@H](O[C@H]4CC[C@@]5(C)C(=CC[C@H]6C7C[C@@H]8O[C@]9(CC[C@@](C)(CO[C@@H]%10O[C@H](CO)[C@@H](O)[C@H](O)[C@H]%10O)O9)[C@H](C)C8[C@@]7(C)CCC65)C4)O[C@H](CO)[C@@H](O)[C@@H]3O)O[C@@H]2CO)[C@H](O)[C@H](O)[C@H]1O (stereo partly drawn)	.	97*
C=CCN1C(C(=O)c2ccccc2)=C(OC(=O)c2ccccc2)c2ccccc2S1(=O)=O	17	11
Cc1cc(C(F)(F)F)nc(SCC(=O)Nc2cccc(Cl)c2Cl)n1	-5	.
CC(C)(C)NC(=O)Oc1ccc(Cl)cc1	-19	11
CC(C)NC(=O)Nc1cccc2c1O[C@H](CN(C)S(=O)(=O)c1ccc(Cl)cc1)[C@H](C)CN([C@@H](C)CO)C2=O	-5	20
C[C@@H]1CN([C@@H](C)CO)C(=O)c2cccc(NC(=O)c3ccc(-c4nccs4)cc3)c2O[C@@H]1CN(C)C(=O)Nc1cccc2ccccc12	5	66*
CCOC(=O)c1c(CN(CC)CC)oc2ccc(OC)cc12	-2	28
C[C@H](CO)N1C[C@H](C)[C@H](CN(C)C(=O)NC2CCCCC2)Oc2c(NS(=O)(=O)c3ccc(Cl)cc3)cccc2C1=O	15	100*
Nc1cc(C(F)(F)F)ccc1Oc1ccc(C2CCCCC2)cc1	10	20
N=C1SCC(=O)N1c1nccs1	3	-17
CC(C)(C)c1ccc(C(=O)NCCNc2ccccc2[N+](=O)[O-])cc1	-67	.
CC1CCc2nc(NC(=O)c3ccc(Cc4ccccc4)cc3)sc2C1 (stereo not drawn)	4	-5
O=C1C(Nc2ccccc2)=CC(=O)c2ncccc21	97*	94*
c1ccc(C2C3=C(CCCC3)SC3=C2CCCC3)cc1	-10	-12
Cc1ccc(S(=O)(=O)N(C)C[C@H]2Oc3c(NC(=O)Nc4ccc(C(F)(F)F)cc4)cccc3C(=O)N([C@@H](C)CO)C[C@H]2C)cc1	78	-24

Screening results (PubChem)
